For assay [1], the target named is 6-phosphogluconate dehydrogenase, decarboxylating (Homo sapiens) (UniProt P52209). Put plainly: 6PGD enzyme inhibitors, primary screen, biochemical, human, recombinant enzyme, NADPH absorbance (AID 1159550). The settings on record: recombinant 6PGD, NADPH absorbance 341 nm; at 10 µM; stronger effect = higher value.
The target of assay [2] is NAD(+) hydrolase SARM1 (Homo sapiens) (UniProt Q6SZW1). Briefly: SARM1 TIR NADase inhibitors, cell lysate, NAD-Glo luminescence (AID 1508614;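 active means compound whose remaining NAD level is above about 45 nM, limit read from the data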). As to conditions: SAM-TIR HEK293T lysate NADase, at 1 µM, stronger effect = higher value.
Sequence of NAD(+) hydrolase SARM1 (Homo sapiens) (Q6SZW1 whole entry, looked up, the tested form may be a part): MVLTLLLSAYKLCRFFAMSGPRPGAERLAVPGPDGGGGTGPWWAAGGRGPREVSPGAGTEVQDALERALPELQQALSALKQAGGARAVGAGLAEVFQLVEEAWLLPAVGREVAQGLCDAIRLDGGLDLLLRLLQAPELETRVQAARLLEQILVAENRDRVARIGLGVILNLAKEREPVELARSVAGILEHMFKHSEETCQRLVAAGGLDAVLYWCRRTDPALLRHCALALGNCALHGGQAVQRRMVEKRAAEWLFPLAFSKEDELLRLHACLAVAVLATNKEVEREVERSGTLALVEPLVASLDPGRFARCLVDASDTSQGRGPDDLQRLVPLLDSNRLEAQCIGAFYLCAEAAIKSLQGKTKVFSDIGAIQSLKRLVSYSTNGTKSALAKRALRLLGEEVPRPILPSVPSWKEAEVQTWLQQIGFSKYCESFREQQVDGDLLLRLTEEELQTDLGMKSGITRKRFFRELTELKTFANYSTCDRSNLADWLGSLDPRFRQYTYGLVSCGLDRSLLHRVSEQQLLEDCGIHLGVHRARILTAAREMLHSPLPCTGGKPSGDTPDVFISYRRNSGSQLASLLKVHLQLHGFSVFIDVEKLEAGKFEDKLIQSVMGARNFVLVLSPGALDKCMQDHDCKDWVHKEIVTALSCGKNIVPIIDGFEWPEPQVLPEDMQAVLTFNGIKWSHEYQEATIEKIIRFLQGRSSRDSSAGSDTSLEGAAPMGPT
Assay [3] deals with Mitogen-activated protein kinase 7 (Homo sapiens) (UniProt Q13164). Put plainly: ERK5 transactivation activators in reporter cells, primary screen, cell-based, HTS (AID 1508626;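 active means luciferase signal above three times the same-plate solvent-only control wells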;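 further: luciferase driven by Gal4-ERK5 fusion binding five Gal4 sites before minimal TATA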). As to conditions: HeLa Gal4-ERK5 transactivation, 18 h, at 5 µM, stronger effect = higher value.
Sequence of Mitogen-activated protein kinase 7 (Homo sapiens) (Q13164 whole entry, looked up, the tested form may be a part): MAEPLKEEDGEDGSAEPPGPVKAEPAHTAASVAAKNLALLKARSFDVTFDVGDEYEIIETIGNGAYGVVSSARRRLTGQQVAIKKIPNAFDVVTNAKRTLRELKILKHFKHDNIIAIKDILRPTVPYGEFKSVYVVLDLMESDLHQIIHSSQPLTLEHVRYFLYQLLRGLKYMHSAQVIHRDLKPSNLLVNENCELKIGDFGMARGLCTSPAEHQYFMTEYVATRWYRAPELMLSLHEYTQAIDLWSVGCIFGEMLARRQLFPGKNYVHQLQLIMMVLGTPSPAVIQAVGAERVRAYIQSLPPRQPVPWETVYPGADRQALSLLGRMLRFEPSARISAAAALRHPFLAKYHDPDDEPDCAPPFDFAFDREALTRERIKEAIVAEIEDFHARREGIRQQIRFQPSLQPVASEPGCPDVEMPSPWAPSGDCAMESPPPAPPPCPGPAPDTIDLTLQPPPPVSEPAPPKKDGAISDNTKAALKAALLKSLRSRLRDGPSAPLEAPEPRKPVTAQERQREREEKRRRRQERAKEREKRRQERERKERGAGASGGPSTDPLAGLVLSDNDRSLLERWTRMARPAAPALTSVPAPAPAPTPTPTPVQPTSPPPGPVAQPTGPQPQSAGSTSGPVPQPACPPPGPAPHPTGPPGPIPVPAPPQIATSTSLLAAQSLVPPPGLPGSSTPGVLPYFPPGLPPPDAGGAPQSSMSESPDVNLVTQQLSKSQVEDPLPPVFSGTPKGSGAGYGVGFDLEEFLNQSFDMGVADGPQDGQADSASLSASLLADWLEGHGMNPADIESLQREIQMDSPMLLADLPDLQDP
Assay [4] is described as follows: hESC survival regulators, cell-based (AID 493140; call rule not given here;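 further: cells exposed to compounds for four days before counting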). As to conditions: human embryonic stem cell survival screen; stronger effect = higher value.
Assay [5] is described as follows: liver-stage malaria parasite growth inhibition, primary screen, cell-based, HepG2, luciferase luminescence, HepG2 viability (AID 624349; in the data active means parasite load remaining mostly below about 12%, no sharp cut-off; inactive means mostly above about 10%;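 further: 100% = mean of DMSO negative control wells on the same plate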). As to conditions: P. berghei liver stage in HepG2, luciferase luminescence, concentration not given here; parasite load remaining: stronger effect = lower value; viability: measured here: HepG2 viability without parasites.
The nature of assay [6]: differential killing of epithelial or mesenchymal cells, primary screen, imaging, PC-3E GFP, TEM4-18 mCherry, co-culture (AID 1345086;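 active means compounds killing one labelled cell type while sparing the other, by normalised counts and ratio limits, not self-fluorescent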;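 on all read-outs here: cells exposed to compound for 72 h before imaging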;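 on red/green cell ratio (normalised): normalised mesenchymal count divided by normalised epithelial count so high means epithelial killing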). As to conditions: imaging cell counts, at 1 µM; for red/green cell ratio (normalised): actives lie on both sides.
Assay [7] deals with Aerobactin synthetase IucA (Klebsiella pneumoniae hvKP1). Briefly: Biochemical IucA enzyme inhibition primary screen of the Spectrum library (AID 1346200; call rule not given here;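 further: 100% = wells without compound and 0% = wells lacking enzyme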). The settings on record: malachite green pyrophosphate, A620, at 8 µM, stronger effect = lower value.
Assay [8] concerns Aerobactin synthetase IucA (Klebsiella pneumoniae, hypervirulent). Briefly: IucA enzyme inhibition, biochemical, LOPAC library, absorbance readout (AID 1346212; call rule not given here;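 further: 100% = no compound wells and 0% = no enzyme wells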). The settings on record: IucA enzyme assay, absorbance (OD) readout; stronger effect = lower value;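 tested at 8 µM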.
Assay [9] in a line: survival rescue of mitochondrial mutant cells in low glucose, primary screen, MELAS cybrids, Rieske KO mouse fibroblasts, CellTiter-Glo (AID 1508586;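 active means mean z-score across replicates of 1.96 or higher in either the MELAS or the Rieske mutant cell line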;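 further: z relative to plate mean and SD of compound and empty wells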).
Assay [10] is described as follows: viability rescue of complex I mutant cybrids, primary screen, cell-based, galactose medium, ATP luminescence (AID 1645843;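 active means z-score of at least 1.8 in each of two replicates, scored against plate mean and spread of sample wells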;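 further: positive z means more ATP and so rescue of galactose-driven cybrid death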). As to conditions: complex I mutant cybrid cells, 72 h, stronger effect = higher value.
Assay [11] is described as follows: sensitizers of A549 cells to miR-34 induction, primary screen, imaging, A549 dox-inducible miR-34, nuclei and caspase counts (AID 1347080;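 active means compounds whose cell count with miR-34 switched on is under 0.7 times the count with it off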). The settings on record: A549 miR-34 inducible, Hoechst nuclei count, 48 h.
The mark [12] stands for this setting: measured here: epithelial PC-3E GFP cell survival.
Setting [13] is: measured here: mesenchymal TEM4-18 mCherry cell survival.
Where [14] appears, read: MELAS cybrid survival, CellTiter-Glo 48 h, stronger effect = higher value.
Where [15] appears, read: Rieske KO mouse fibroblast survival, CellTiter-Glo 72 h.

Several values for one entry are separate records, joined by “and”; a condition that tells them apart may be missing. Equal values may be shown once. Activity calls are given as the source filed them.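 How the source made its calls, unless noted: active means at least 20% inhibition of 6-phosphogluconate dehydrogenase activity; inactive means the rest.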

Sequence of 6-phosphogluconate dehydrogenase, decarboxylating (Homo sapiens) (P52209 whole entry, looked up): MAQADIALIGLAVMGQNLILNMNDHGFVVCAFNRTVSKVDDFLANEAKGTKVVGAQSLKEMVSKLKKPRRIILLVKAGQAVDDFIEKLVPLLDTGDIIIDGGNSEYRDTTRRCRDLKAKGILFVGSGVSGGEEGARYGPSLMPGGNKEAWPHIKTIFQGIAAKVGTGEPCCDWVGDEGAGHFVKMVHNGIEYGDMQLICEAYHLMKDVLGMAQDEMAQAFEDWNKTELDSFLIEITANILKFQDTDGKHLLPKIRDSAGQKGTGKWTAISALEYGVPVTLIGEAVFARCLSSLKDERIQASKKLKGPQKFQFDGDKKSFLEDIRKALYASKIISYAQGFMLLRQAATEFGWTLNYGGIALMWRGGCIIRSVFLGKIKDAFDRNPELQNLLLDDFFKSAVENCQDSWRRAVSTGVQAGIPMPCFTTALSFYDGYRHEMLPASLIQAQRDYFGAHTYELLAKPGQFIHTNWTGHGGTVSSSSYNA

Consider `CC[C@H]1CN2CC[C@H]1C[C@@H]2[C@@H](O)c1ccnc2ccc(OC)cc12`, for which the inhibition in [1] is 5.31% (inactive). Also, the remaining NAD in assay [2] was 10 nM (inactive). In assay [3], the luciferase signal was 16 AU (inactive).
As to `O=c1c2ccccc2[se]n1-c1ccccc1`, in assay [4], the survival was 0.417 (inactive). Besides, the parasite load remaining in assay [5] was 54.1% (inactive) and 46.2% (inactive). Besides, the viability in [5] was 93.6% and 69.7%. In addition, the inhibition in assay [1] was 51.1% (active). Besides, the red/green cell ratio (normalised) in [6] is 0.87 (inactive). In addition, the normalised cell number came out at 1.06 in [6] (setting [12]) and 0.92 in assay [6] (setting [13]). For the same compound, in [7], the activity remaining is -2.27% (active). For the same compound, the remaining activity in assay [8] is -5.47% (active). In addition, the values for the z-score in [9] (setting [14]), in [9] (setting [15]) and in assay [10] were -1.8, 2.16 and -1.44 (inactive), respectively. For the same compound, in [2], the remaining NAD was 10 nM (inactive).
Consider `CO[C@H]1[C@H](O)[C@H](O[C@H]2CC[C@]3(C)C4CC[C@]5(C)[C@@H](C6=CC(=O)OC6)CC[C@]5(O)C4CC[C@@H]3C2)O[C@@H](C)[C@@H]1O` (some centres undefined), for which the inhibition in [1] was 11.3% (inactive).
For the compound `COP(=O)(OC)OC(C)C(C)=O` (centres undefined), in assay [1], the inhibition was 13.2% (inactive).
In the case of `NC(=O)CS(=O)C(c1ccccc1)c1ccccc1` (centres undefined), the parasite load remaining in assay [5] is 153% (inactive) and 44.2% (inactive) and 93% (inactive). For the same compound, the viability in [5] was 83% and 104% and 71.7%. In [1], the inhibition was -7.07% (inactive). Moreover, the red/green cell ratio (normalised) in [6] is 1.19 (inactive). In addition, the normalised cell number in assay [6] (setting [12]) was determined as 1.04; in assay [6] (setting [13]), 1.24. Besides, in [7], the activity remaining was 120% (inactive). The fold change in assay [11] (stronger effect = lower value) is 0.912 (inactive) and 0.928 (inactive) and 0.913 (inactive); in [11] (measured here: relative caspase fold change +Dox/-Dox), 0.934 and 0.471 and 9.69. Also, the cell count in assay [11] (measured here: total cells with miR-34 induction, stronger effect = lower value) is 8970 and 9060 and 12100; in [11] (measured here: total cells without miR-34 induction), 9830 and 9770 and 13200. Also, the z-score in [9] (setting [14]) was 0.264 (inactive); in assay [9] (setting [15]), 0.0685; in [10] it was 0.66 (inactive). Also, in [2], the remaining NAD is 10 nM (inactive). Besides, in [3], the luciferase signal is 40 AU (inactive).
With `Clc1ccc(Cl)cc1`, the inhibition in assay [1] was 7.33% (inactive).
`CC[C@@H](CO)NC(=O)[C@@H]1C=C2c3cccc4[nH]cc(c34)C[C@H]2N(C)C1`: the parasite load remaining in [5] is 65.8% (inactive) and 65.3% (inactive) and 59.9% (inactive). The viability in assay [5] was 103% and 77.1% and 98.3%. The inhibition in assay [1] is 10.6% (inactive). Also, the red/green cell ratio (normalised) in assay [6] is 0.98 (inactive). The normalised cell number was 0.88 in [6] (setting [12]) and 0.87 in [6] (setting [13]). The activity remaining in [7] is 97% (inactive). In addition, the remaining activity in assay [8] is 107% (inactive). In addition, the z-score is 0.332 (inactive) in assay [9] (setting [14]); 0.352 in assay [9] (setting [15]); 0.87 (inactive) and -0.035 (inactive) in assay [10]. Besides, the remaining NAD in assay [2] is 10 nM (inactive). For the same compound, in assay [3], the luciferase signal is 60 AU (inactive).
Turning to `NCC(CC(=O)O)c1ccc(Cl)s1` (centres undefined), in [1], the inhibition is -3.23% (inactive).
Consider `COc1cc2c(cc1OC)[C@@]13CCN4CC5=CCO[C@H]6CC(=O)N2[C@H]1[C@H]6[C@H]5C[C@H]43`, for which, in [5], the parasite load remaining was 80.5% (inactive) and the viability turned out to be 63.8%. Also, the inhibition in assay [1] was 7.74% (inactive). Further, in [2], the remaining NAD was 10 nM (inactive). In assay [3], the luciferase signal is 76 AU (inactive).
Turning to `CC(C)CC(N(C)C)C1(c2ccc(Cl)cc2)CCC1` (centres undefined), in [1], the inhibition is 14.3% (inactive). Besides, in assay [6], the red/green cell ratio (normalised) is 1.04 (inactive). Further, the figures for the normalised cell number in assay [6] (setting [12]) and in [6] (setting [13]) were 0.98 and 1.02, respectively. Besides, the activity remaining in assay [7] was 121% (inactive). In addition, the z-score in assay [9] (setting [14]) is 0.37 (inactive) and 0.394 (inactive); in [9] (setting [15]), 0.153 and 0.475; in assay [10], -1.39 (inactive) and -1.34 (inactive) and -2.03 (inactive). Also, the remaining NAD in [2] is 10 nM (inactive). Besides, in assay [3], the luciferase signal is 60 AU (inactive).

The values are drawn from PubChem BioAssay.
